What all share (test): NCI-60 one-dose screen, 48 h (100 = growth as untreated, 0 = no growth, -100 = all killed)
Details in all cases: 10 µM unless noted

For experiment [1], the system named is NCI-H23 lung.
Experiment [2] has as its system NCI-H226 lung.
In experiment [3] the test system is NCI-H322M lung.
For experiment [4], the system named is HOP-62 NSCLC.
The subject of experiment [5] is NCI-H460 lung.
Experiment [6] has as its system HOP-92 NSCLC.
Experiment [7] concerns NCI-H522 lung.
The subject of experiment [8] is A549/ATCC NSCLC.
In experiment [9] the test system is 786-0 renal.
The subject of experiment [10] is COLO 205 colon.

Our source for the growth values is PubChem BioAssay (NCI).

Structures are written as SMILES. Compounds without any hit were thinned out: in the full panel of roughly 83,000, 20% have a hit.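 Testing used 96-well plates and a 48-hour single-concentration exposure. Example: -40 means 40% of the starting cells died.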 Unmarked numbers belong to inactive results. Calls of active or inactive are those of the source. How the source made its calls: active means growth percent below 10; inactive means the rest.

Consider `Cc1cc(Nc2cc(N3CCN(C)CC3)nc(Sc3ccc(NC(=O)C4CC4)cc3)n2)n[nH]1`, for which the growth in [1] is 38.2%; in experiment [2], 36.3%; in experiment [3], 58.8%; in experiment [4], 18.4%; in experiment [5] it was 14.1%; in experiment [6], 12.1%. In addition, the growth in [7] was 24.1%; in experiment [8], 20.6%; in [9], 48.4%; in experiment [10], -29.3% (active).

With `CCN1CCN(c2cc(C)nc(N(CCCNc3ccnc4cc(Cl)ccc34)Cc3cccs3)n2)CC1`, the growth was 49% in experiment [1]; 57.6% in [2]; 12% in experiment [3]; -25.4% (active) in experiment [4]; 5.44% (active) in experiment [5]; 11.6% in experiment [6]. For the same molecule, the growth is 8.27% (active) in [7], 20.1% in experiment [8], -71.8% (active) in experiment [9] and -80.2% (active) in experiment [10].

For `CCCCCCCCCCCC[n+]1ccccc1`, the growth in [1] was 8.58% (active); in [2] it was 24.4%; in experiment [3], 55.7%; in experiment [4] it was -8.28% (active); in [5], 3.69% (active); in experiment [6] it was -24.8% (active). Moreover, the growth in experiment [7] was 1.19% (active); in [8] it was 9.04% (active); in [9], -16.8% (active); in experiment [10] it was -74% (active).

Take `CCCCN1CCCC[C@@H]1C(=O)N[C@H](C(=O)N(C)[C@H](CCc1nc(C(=O)N[C@@H](Cc2ccccc2)C[C@H](C)C(=O)OC)cs1)C(C)C)C(C)C`: the growth in experiment [1] is 59.7%; in experiment [2], 80.6%; in experiment [3], 75.6%; in [4] it was 80.8%; in [5], 94.6%; in experiment [6], 18.8%. Moreover, the growth was 49.6% in experiment [7], 81.8% in experiment [8], 77.4% in experiment [9] and 63.5% in experiment [10].

For the molecule `Cc1ccc(NC(=O)Nc2ccc(Nc3ncnc4sc5c(c34)CCOC5)cc2)cc1Cl`, the growth was 99.9% in experiment [1]; 94.9% in experiment [2]; 103% in experiment [3]; 74.6% in experiment [4]; 108% in [5]; 91.6% in [6]. Also, the growth was 60.9% in [7], 85.8% in experiment [8], 110% in experiment [9] and 102% in [10].

Regarding `CC(N)C(Cc1ccccc1)c1ccc(Cl)cc1` (stereo not given), the growth is 92.5% in [1]; 89.3% in experiment [2]; 95.5% in experiment [3]; 56.9% in [4]; 90.9% in experiment [5]; 56.5% in experiment [6]. The growth is 75.9% in experiment [7], 76.2% in experiment [8], 81% in experiment [9] and 84.4% in experiment [10].

Turning to `COc1c(C(NC(=O)c2ccccc2)c2sccc2C)cc(Cl)c2cccnc12` (stereo not given), the growth was 100% in [1]; 89.1% in [2]; 99.8% in experiment [3]; 88.2% in experiment [4]; 106% in [5]; 104% in [6]. Moreover, the growth in experiment [7] was 72.4%; in [8], 75.7%; in [9], 98.9%; in experiment [10], 121%.

Turning to `COc1cc(CCc2cc(NC(=O)c3ccc(N4C[C@@H](C)N[C@@H](C)C4)cc3)n[nH]2)cc(OC)c1`, the growth in experiment [1] was 40.1%; in experiment [2] it was 46.1%; in experiment [3] it was 22.7%; in [4] it was 38.1%; in experiment [5] it was 24.6%; in [6] it was 54.4%. For the same molecule, the growth in experiment [7] is 40.4%; in [8] it was 37.4%; in [9] it was 38.6%; in experiment [10], 9.19% (active).

Consider `CCc1ccc(C2=C(O)C(=O)C(c3ccc(CC)cc3)=C(O)C2=O)cc1`, for which the growth in experiment [1] is -17.4% (active); in experiment [2], -3.98% (active); in experiment [3] it was -19.6% (active); in experiment [4], -12.8% (active); in experiment [5], -19.8% (active); in [6] it was -47.9% (active). The growth is -20.7% (active) in experiment [7], -58.3% (active) in [8], 0.0366% (active) in experiment [9] and 5.7% (active) in [10].

`CO[C@H]1C[C@@H]2CC[C@@H](C)[C@@](O)(O2)C(=O)C(=O)N2CCCC[C@H]2C(=O)O[C@H]([C@H](C)C[C@@H]2CC[C@@H](OP(C)(C)=O)[C@H](OC)C2)CC(=O)[C@H](C)/C=C(\C)[C@@H](O)[C@@H](OC)C(=O)[C@H](C)C[C@H](C)\C=C/C=C/C=C/1C`: the growth in [1] was 57.5%; in experiment [2], 40.9%; in experiment [3], 54.5%; in experiment [4], 28.5%; in experiment [5] it was 40.4%; in [6], 36.2%. Moreover, the growth in experiment [7] was 31.8%; in [8] it was 34.6%; in [9] it was 53.3%; in experiment [10] it was 52.6%.

Regarding `OCCNC(=S)Nc1ccc(-c2nc(N3C[C@H]4CC[C@@H](C3)O4)c3cccn3n2)cc1`, the growth in experiment [1] is 17.4%; in experiment [2], 0.203% (active); in experiment [3], 19.3%; in experiment [4], -14.3% (active); in experiment [5] it was 11%; in experiment [6], -21.2% (active). For the same molecule, the growth was 13.3% in experiment [7], -1.6% (active) in experiment [8], 1.86% (active) in experiment [9] and -8.64% (active) in experiment [10].

Take `CC(C)c1ccc(/C=N/Nc2nc3ccccc3s2)cc1`: the growth in experiment [1] was 80.4%; in experiment [2], 81.7%; in [3], 96%; in experiment [4], 87.8%; in experiment [5], 95.2%; in [6], 82.5%. Besides, the growth in [7] is 85%; in [8], 85.8%; in experiment [9], 108%; in experiment [10], 88.5%.

For the molecule `Nc1nc(N)c2nc(-c3cccc(O)c3)c(-c3cccc(O)c3)nc2n1`, the growth in experiment [1] was 82.5%; in [2], 78.5%; in experiment [3] it was 47%; in [4] it was 54.1%; in [5], 92.8%; in experiment [6], 49.5%. For the same molecule, the growth in experiment [7] was 49.3%; in [8], 75.1%; in experiment [9], 65.7%; in experiment [10], 79%.

In the case of `CCN(CC)CCN1C(=O)c2cccc3c(-c4ccc5c(c4)ncn5C4CCCCC4)ccc(c23)C1=O`, the growth in experiment [1] is 20.2%; in experiment [2], -29.9% (active); in experiment [3], 43.2%; in [4], 8.72% (active); in [5], -30.9% (active); in [6], -7.68% (active). In addition, the growth in experiment [7] is 21.3%; in experiment [8], 18.8%; in experiment [9] it was -46.1% (active); in [10], -20.4% (active).

With `CC(C)[C@@H](C)/C=C/[C@@H](C)[C@H]1CCC2=C3C=CC4=CC(=O)CC[C@]4(C)[C@H]3CC[C@@]21C`, the growth in experiment [1] was 96%; in experiment [2], 93.2%; in experiment [3] it was 93.9%; in experiment [4], 104%; in experiment [5], 107%; in experiment [6], 86.6%. The growth was 67.2% in [7], 77.4% in experiment [8], 101% in experiment [9] and 105% in experiment [10].

For `CCCCCCCCCNCCCCCCCCC`, the growth is 40.4% in [1]; 69.6% in [2]; 113% in experiment [3]; 76.3% in experiment [4]; 103% in experiment [5]; 8.18% (active) in [6]. Also, the growth in [7] is -3.05% (active); in experiment [8], 99.3%; in experiment [9], 66.5%; in experiment [10], -92.8% (active).

As to `COCC(=O)NC/C=C/c1ccc2ncnc(Nc3ccc(Oc4ccc(C)nc4)c(C)c3)c2c1`, the growth is 39.3% in [1]; 53.5% in [2]; 10.8% in experiment [3]; 58.8% in experiment [4]; 50.7% in [5]; 23.8% in [6]. In addition, the growth in [7] is 14.8%; in experiment [8] it was 46%; in [9], 55%; in experiment [10], 9.48% (active).

Consider `Cc1ccc(NC(=O)NC(=O)CSc2nc3ccccc3nc2C)cc1`, for which the growth in [1] is 42.6%; in experiment [2] it was 59.4%; in experiment [3], 95.1%; in experiment [4], 45%; in experiment [5], 64.9%; in experiment [6], 36.1%. Moreover, the growth in [7] is 40.8%; in experiment [8], 70.2%; in experiment [9], -16.3% (active); in experiment [10], 81.1%.

Turning to `Cc1nc(N)sc1-c1ccnc(Nc2ccc(N3CCOCC3)cc2)n1`, the growth in experiment [1] was 43.1%; in experiment [2], 35.6%; in [3] it was 51.4%; in [4], 11.4%; in experiment [5], 15.9%; in experiment [6] it was 34.9%. The growth in [7] is 11.6%; in experiment [8] it was 21.9%; in experiment [9], 34.5%; in experiment [10] it was 1.1% (active).

For `CC1=CC2c3oc(-c4ccccc4)c(C(=O)c4ccccc4)c3CNC2C=C1` (stereo not given), the growth in experiment [1] was 95%; in experiment [2], 83.8%; in experiment [3], 94.6%; in experiment [4], 74.5%; in experiment [5] it was 100%; in experiment [6] it was 97.5%. The growth in [7] is 57.7%; in experiment [8], 74.2%; in experiment [9], 111%; in experiment [10], 109%.

On to `Cc1nn(-c2nc3ccccc3[nH]2)c2c1C(c1ccc(OCc3ccc(F)cc3)cc1)CC(=O)N2` (stereo not given), for which the growth in [1] was 46.9%; in [2], 74.5%; in experiment [3], 70.4%; in experiment [4], 69.5%; in experiment [5] it was 48%; in [6], 72%. In addition, the growth is 30.5% in experiment [7], 41.8% in experiment [8], 63.4% in experiment [9] and 103% in experiment [10].

`CO[C@H]1C[C@@H]2CC[C@@H](C)[C@@](O)(O2)C(=O)C(=O)N2CCCC[C@H]2C(=O)O[C@H]([C@H](C)C[C@@H]2CC[C@@H](OC(=O)C(C)(CO)CO)[C@H](OC)C2)CC(=O)[C@H](C)/C=C(\C)[C@@H](O)[C@@H](OC)C(=O)[C@H](C)C[C@H](C)\C=C/C=C/C=C/1C`: the growth in experiment [1] is 44.4%; in [2], 34.3%; in experiment [3] it was 38.5%; in experiment [4], 21.8%; in experiment [5], 22.6%; in [6], 9.36% (active). Moreover, the growth in experiment [7] is 22.7%; in [8], 22%; in experiment [9] it was 26.2%; in [10] it was 28.5%.

`CCN(CCO)CCCOc1ccc2c(Nc3cc(CC(=O)Nc4cccc(F)c4)[nH]n3)ncnc2c1`: the growth is 29.2% in experiment [1]; 63.9% in [2]; 14.4% in experiment [3]; 35.7% in experiment [4]; 22.6% in [5]; 23.2% in experiment [6]. Further, the growth in [7] is 22.9%; in experiment [8], 23.9%; in [9], 66.1%; in experiment [10], -35.6% (active).

On to `CCOC(=O)c1sc(NC(=O)COc2ccc(/C=C3\Cc4ccc(Cl)cc4C3=O)cc2)nc1C`, for which the growth in experiment [1] was 97.1%; in experiment [2], 97.1%; in experiment [3] it was 103%; in experiment [4], 109%; in experiment [5] it was 95%; in experiment [6], 92.5%. Moreover, the growth was 97.2% in experiment [7], 104% in experiment [8], 110% in experiment [9] and 118% in experiment [10].

Turning to `COC(=O)c1[nH]cnc1/N=N/N(C)CCO`, the growth in experiment [1] is 96.3%; in experiment [2], 101%; in [3] it was 108%; in [4], 97.4%; in experiment [5], 105%; in [6], 128%. The growth in experiment [7] is 92%; in experiment [8], 109%; in [9] it was 93.5%; in [10], 120%.
